Assay results published in the supplement of paper PMC4237247.

The molecules below were run on HeLa (assay: percent cells in G1/S phase; higher = more G1/S content). Conditions: 10 µM; 20 h; hit class: G2/M-phase inhibitor.
Method: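 HTS of 79,827 drug-like compounds at 10 uM. HeLa cells in 384-well plates were treated for 20 h, fixed, stained with Vybrant DyeCycle Green and scanned on an Acumen eX3 cytometer to give per-well cell cycle profiles. Only G2/M hits (>=67% G2/M) are listed.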

| Structure (SMILES) | percent cells in G1/S phase [%] |
| --- | --- |
| CN1Cc2c(ccc3c2OCO3)[C@@H]2[C@H]1c1cc3c(cc1C[C@@H]2O)OCO3 [Chelidonine monohydrate (+)] | 19.8 |
